In PubChem BioAssay (EPA / NIEHS):
Records with an inconclusive call do not appear. Active and inactive are the calls of the source. How the source made its calls, unless noted: active means hit-call score of the fitted dose curve at least 0.9, where 1 is the maximum; inactive means score below 0.9.

Experiments:
[1] = read-out: Monocyte Chemoattractant Protein-1 (MCP1), CCL2 (gene 6347); test: BSK_SAg_MCP1: BioMAP Diversity Plus: SAg Assay for Monocyte Chemoattractant Protein-1 (MCP1) Biomarker Activity (AID 2283090); conditions: primary human HUVEC with PBMC; actives raise or lower the signal
How it was run: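 Values derive from bidirectional fitting of ELISA-measured MCP1 against DMSO controls. Readings were taken 24 h after dosing human vascular endothelial cells co-cultured with peripheral blood mononuclear cells under superantigen stimulation.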

[2] = read-out: E-selectin (Homo sapiens) (UniProt P16581); test: BSK_SAg_Eselectin: BioMAP Diversity Plus: SAg Assay for Eselectin Biomarker Activity (AID 2283091); conditions: primary human HUVEC with PBMC; actives raise or lower the signal
How it was run: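 Primary human endothelial cells and peripheral blood mononuclear cells were co-cultured and exposed to chemical for 24 hours. E-selectin levels were then quantified by ELISA, with bidirectional curve fitting normalised to DMSO controls.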

[3] = read-out: Monokine induced gamma interferon (MIG), CXCL9 (gene 4283); test: BSK_SAg_MIG: BioMAP Diversity Plus: SAg Assay for Monokine induced gamma interferon (MIG) Biomarker Activity (AID 2283092); conditions: primary human HUVEC with PBMC; actives raise or lower the signal
How it was run: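 ELISA readout of MIG/CXCL9; primary human umbilical vein endothelial cells co-cultured with peripheral blood mononuclear cells; 24 h post-dose; gain/loss fit vs DMSO baseline.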

[4] = BSK_SAg_PBMCCytotoxicity: PBMC Cytotoxicity Assessment in the BioMAP Diversity Plus: SAg Assay (AID 2283093); conditions: primary human HUVEC with PBMC;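 further: PBMC viability measured as Alamar Blue reduction fluorescence at 546/580 nm; fitted both ways against DMSO so a hit may be loss or gain of signal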;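 on AC50: PBMC superantigen activated with SEB plus TSST-1 one hour after compound addition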
How it was run: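 Alamar Blue reduction (6 h, ex/em 546/580 nm) read after 90 h culture of PBMC pre-dosed 1 h then stimulated with SEB plus TSST-1, 20 ng/mL each. Gain or loss of signal fitted relative to DMSO.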

[5] = read-out: Interleukin-8 (IL8), CXCL8 (gene 3576); test: BSK_SAg_IL8: BioMAP Diversity Plus: SAg Assay for Interleukin-8 (IL8) Biomarker Activity (AID 2283094); conditions: primary human HUVEC with PBMC; actives raise or lower the signal
How it was run: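 Chemicals were dosed onto a human endothelial–PBMC co-culture, and IL-8 was quantified by ELISA after 24 h. Both increases and decreases were fitted relative to DMSO.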

[6] = BSK_SAg_Proliferation: Cell Proliferation Assessment in the BioMAP Diversity Plus: SAg Assay (AID 2283095); conditions: primary human HUVEC with PBMC;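 further: relative cell number as total protein by SRB absorbance in sub-confluent culture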
How it was run: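 Absorbance of sulforhodamine B at 560 nm reports total protein in a human vascular endothelial/PBMC co-culture after 96 h chemical exposure. Gain or loss of signal is fitted in both directions against DMSO.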

[7] = BSK_SAg_SRB: Viability Assessment in the BioMAP Diversity Plus: SAg Assay (AID 2283096); conditions: primary human HUVEC with PBMC;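 further: cells read one day after compound addition; hits may be either gain or loss of signal compared with DMSO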
How it was run: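 SRB absorbance at 560 nm served as the viability read-out. Cells (HUVEC plus peripheral blood mononuclear cells) were TCA-fixed and stained 24 h post-dosing; activity fitted in both directions against DMSO controls.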

[8] = molecular target: human CYP19A1, CYP19A1 (gene 1588) (UniProt P11511); test: NVS_ADME_hCYP19A1: NovaScreen (NVS) CYP450-related Enzyme Activity (ADME) Assay for human CYP19A1 (AID 2283098; active means hit-call score of the fitted dose curve at least 0.9, where 1 is the maximum;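 on AC50: potency for inhibitors seen as loss of fluorescent enzyme signal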)
How it was run: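 Primary testing was in duplicate at a single 10 uM concentration, with actives followed up in concentration-response series. Fluorescence read-out of recombinant enzyme activity at 0.5 h, cell-free. Acetonitrile was the negative-control baseline.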

[9] = molecular target: human CYP2A6, CYP2A6 (gene 1548) (UniProt P11509); test: NVS_ADME_hCYP2A6: NovaScreen (NVS) CYP450-related Enzyme Activity (ADME) Assay for human CYP2A6 (AID 2283099; active means hit-call score of the fitted dose curve at least 0.9, where 1 is the maximum)
How it was run: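 Recombinant human CYP2A6 from insect cells was incubated with chemical for 0.5 h and activity read by fluorescence. Single-concentration duplicates at 10 uM preceded concentration-response testing to 20 uM, with activity referenced to acetonitrile.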

[10] = molecular target: human CYP1A2, CYP1A2 (gene 1544) (UniProt P05177); test: NVS_ADME_hCYP1A2: NovaScreen (NVS) CYP450-related Enzyme Activity (ADME) Assay for human CYP1A2 (AID 2283102; active means hit-call score of the fitted dose curve at least 0.9, where 1 is the maximum;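 on AC50: fluorescence from turnover of a fluorogenic substrate by recombinant insect-cell CYP1A2; potency for inhibition since loss of fluorescence marks reduced CYP1A2 activity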)
How it was run: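 Compounds were tested at 10 uM in duplicate against recombinant CYP1A2 produced in insect cells. Enzyme activity was measured by fluorescence 0.5 h after dosing, with loss of signal versus acetonitrile control. Active compounds were re-tested in concentration series.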

Measured: AC50

human CYP19A1, CYP19A1 (gene 1588), sequence (P11511 whole entry, looked up): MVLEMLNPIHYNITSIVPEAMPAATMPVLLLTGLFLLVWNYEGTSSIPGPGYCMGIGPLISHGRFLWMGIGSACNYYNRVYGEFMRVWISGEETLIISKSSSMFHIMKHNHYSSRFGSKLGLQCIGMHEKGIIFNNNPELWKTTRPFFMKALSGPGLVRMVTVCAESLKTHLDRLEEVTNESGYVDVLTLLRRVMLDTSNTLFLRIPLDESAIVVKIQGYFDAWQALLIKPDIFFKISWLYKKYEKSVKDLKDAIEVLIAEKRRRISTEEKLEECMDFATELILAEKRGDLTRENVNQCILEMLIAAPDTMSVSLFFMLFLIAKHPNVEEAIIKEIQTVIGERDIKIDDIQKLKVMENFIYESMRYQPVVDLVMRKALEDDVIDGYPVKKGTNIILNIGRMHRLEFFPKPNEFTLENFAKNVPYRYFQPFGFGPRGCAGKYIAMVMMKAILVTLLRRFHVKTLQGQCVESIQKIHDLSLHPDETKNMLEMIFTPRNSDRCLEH
E-selectin (Homo sapiens), sequence (P16581 whole entry, looked up): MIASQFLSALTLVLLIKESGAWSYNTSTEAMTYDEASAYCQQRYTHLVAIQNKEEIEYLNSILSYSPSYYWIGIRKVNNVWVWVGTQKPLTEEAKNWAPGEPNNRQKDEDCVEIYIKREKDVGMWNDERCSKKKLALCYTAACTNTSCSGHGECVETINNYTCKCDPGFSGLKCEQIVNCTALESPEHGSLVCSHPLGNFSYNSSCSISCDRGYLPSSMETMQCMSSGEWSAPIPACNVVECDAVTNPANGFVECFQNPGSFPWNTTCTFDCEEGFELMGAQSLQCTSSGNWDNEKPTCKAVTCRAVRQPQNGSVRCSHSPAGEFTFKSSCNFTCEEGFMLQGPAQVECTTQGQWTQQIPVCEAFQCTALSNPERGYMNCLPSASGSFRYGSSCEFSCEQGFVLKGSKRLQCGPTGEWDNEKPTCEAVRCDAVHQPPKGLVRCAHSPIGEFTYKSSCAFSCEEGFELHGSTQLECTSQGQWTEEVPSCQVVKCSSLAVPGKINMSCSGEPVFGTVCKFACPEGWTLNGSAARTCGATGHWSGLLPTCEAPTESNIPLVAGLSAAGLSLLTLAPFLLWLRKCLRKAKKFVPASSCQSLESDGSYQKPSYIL
human CYP1A2, CYP1A2 (gene 1544), sequence (P05177 whole entry, looked up): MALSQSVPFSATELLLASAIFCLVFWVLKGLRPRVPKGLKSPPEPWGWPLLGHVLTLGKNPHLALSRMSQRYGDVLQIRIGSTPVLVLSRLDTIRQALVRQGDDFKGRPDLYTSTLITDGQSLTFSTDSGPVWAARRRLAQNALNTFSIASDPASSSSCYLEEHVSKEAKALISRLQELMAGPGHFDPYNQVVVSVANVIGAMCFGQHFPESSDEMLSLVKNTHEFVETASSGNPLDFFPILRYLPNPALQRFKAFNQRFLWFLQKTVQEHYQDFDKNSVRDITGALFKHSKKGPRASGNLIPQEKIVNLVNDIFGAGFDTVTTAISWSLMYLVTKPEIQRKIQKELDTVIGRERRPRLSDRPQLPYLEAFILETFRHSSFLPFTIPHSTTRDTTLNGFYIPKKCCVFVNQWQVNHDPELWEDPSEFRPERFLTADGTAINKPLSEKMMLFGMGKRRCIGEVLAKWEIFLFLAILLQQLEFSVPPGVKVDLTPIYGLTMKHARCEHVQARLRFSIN
human CYP2A6, CYP2A6 (gene 1548), sequence (P11509 whole entry, looked up): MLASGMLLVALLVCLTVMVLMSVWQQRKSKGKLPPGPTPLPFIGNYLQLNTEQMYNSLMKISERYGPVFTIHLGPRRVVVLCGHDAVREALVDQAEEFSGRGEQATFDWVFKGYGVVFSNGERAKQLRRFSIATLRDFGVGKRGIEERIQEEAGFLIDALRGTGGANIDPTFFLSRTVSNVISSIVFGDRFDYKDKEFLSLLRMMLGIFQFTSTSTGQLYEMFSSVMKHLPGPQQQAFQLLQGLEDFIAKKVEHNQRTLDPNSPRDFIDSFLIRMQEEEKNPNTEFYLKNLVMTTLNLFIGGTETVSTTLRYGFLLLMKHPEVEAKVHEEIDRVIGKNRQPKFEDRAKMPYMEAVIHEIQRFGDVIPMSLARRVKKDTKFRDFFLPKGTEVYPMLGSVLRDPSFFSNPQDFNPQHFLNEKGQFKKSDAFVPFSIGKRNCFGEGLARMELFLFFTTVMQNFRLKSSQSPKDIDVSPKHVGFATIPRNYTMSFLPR

CN(C)NC(=O)CCC(=O)O
not listed: [8] | [9] | [10]
inactive: all other assays above

COP(=O)(NC(C)=O)SC (centres undefined)
not listed: [9] | [10]
inactive: all other assays above

CC(C1CC1)C(O)(Cn1cncn1)c1ccc(Cl)cc1 (centres undefined)
active: [8] 5.27 µM
not listed: [9] | [10]
inactive: all other assays above

O=C(O)c1cc(Oc2ccc(C(F)(F)F)cc2Cl)ccc1[N+](=O)[O-]
not listed: [8] | [9] | [10]
inactive: all other assays above

COc1cccc(C(=O)NN(C(=O)c2cc(C)cc(C)c2)C(C)(C)C)c1C
not listed: [8] | [9] | [10]
inactive: all other assays above

COP(=O)(OC)SCn1c(=O)oc2cc(Cl)cnc21
inactive: [1] | [3] | [4]
active: [2] 20 µM | [6] 12.2 µM | [7] 13.4 µM

CSc1nnc(C(C)(C)C)c(=O)n1N
not listed: [8] | [9] | [10]
inactive: all other assays above

COc1cc(OC)nc(Sc2cccc(Cl)c2C(=O)O)n1
not listed: [8] | [9] | [10]
inactive: all other assays above

CCCOc1nn(C(=O)NS(=O)(=O)c2ccccc2C(=O)OC)c(=O)n1C
inactive: [1] | [2] | [3] | [4] | [6] | [7]

Nc1nc(N)nc(NC2CC2)n1
not listed: [8] | [9] | [10]
inactive: all other assays above

Nc1c(Cl)cc([N+](=O)[O-])cc1Cl
active: [2] 10.1 µM | [9] 2.05 µM | [10] 2.28 µM
not listed: [8]
inactive: all other assays above

CCOP(=O)(NC(C)C)Oc1ccc(SC)c(C)c1 (centres undefined)
active: [10] 4.84 µM
not listed: [8] | [9]
inactive: all other assays above

S=C1NCCN1
active: [9] 3.94 µM
not listed: [5] | [10]
inactive: all other assays above

CNC(=O)ON=C(SC)C(=O)N(C)C
active: [6] 20 µM
not listed: [5] | [9] | [10]
inactive: all other assays above

C#CCC1=C(C)C(OC(=O)C2C(C=C(C)C)C2(C)C)CC1=O (centres undefined)
active: [1] 30 µM | [2] 31.3 µM | [3] 36.6 µM | [4] 32.9 µM | [6] 34 µM | [7] 26.9 µM

CCC(=NOC/C=C/Cl)C1=C(O)CC(C2CCOCC2)CC1=O (centres undefined)
inactive: [1] | [2] | [3] | [4] | [6] | [7]

CC(=NC#N)N(C)Cc1ccc(Cl)nc1
inactive: [1] | [2] | [3] | [4] | [6] | [7]

CCOP(=O)(SC(C)CC)N1CCSC1=O (centres undefined)
inactive: [1] | [2] | [3] | [4] | [6] | [7]

CC(C)[C@H](C(=O)O[C@H](C#N)c1cccc(Oc2ccccc2)c1)c1ccc(Cl)cc1
active: [2] 12.3 µM | [4] 4.84 µM | [6] 12 µM
inactive: [1] | [3] | [7] | [8]

COP(=O)(OC)OC(Br)C(Cl)(Cl)Br (centres undefined)
active: [2] 22.7 µM | [3] 36.8 µM | [4] 14.7 µM | [5] 22.9 µM | [6] 7.28 µM | [7] 30.4 µM

CCOC(=O)CC(SP(=O)(OC)OC)C(=O)OCC (centres undefined)
not listed: [5]
inactive: all other assays above

CCOP(=S)(OCC)Oc1ccc([N+](=O)[O-])cc1
active: [2] 32.8 µM | [6] 32.1 µM | [10] 2.2 µM
not listed: [5] | [9]
inactive: all other assays above

N#CSCSC#N
active: [1] 11.9 µM | [2] 11.1 µM | [3] 8.84 µM | [4] 3.25 µM | [6] 1.99 µM | [7] 6.08 µM

CCOP(=O)(OCC)Oc1cc(C)nc(C(C)C)n1
not listed: [5] | [9] | [10]
inactive: all other assays above
